Laboratory results as given in ChEMBL document CHEMBL3988442, “University of Dundee, Small-Polar-MMV Screening Library” (2021).
For some of these results: Measured potencies and affinities stand elsewhere.

How the values were obtained:
Parameters in all cases: scale not given: direction of the effect not stated beside the values
[1] = biological target: Protein translocase subunit SecA (Escherichia coli (strain K12)) (UniProt P10408); experiment: Assay to Identify E. coli SecA ATPase Inhibitors; type: functional; settings: 30 µM
[2] = biological target: T1, Ubiquitin-activating enzyme e1, putative (Leishmania donovani (strain BPK282A1)) (UniProt E9BSI1); experiment: Leishmania donovani Ubiquitin Activating Enzyme (LdE1); type: functional; settings: 30 µM
T1 sequence (whole entry): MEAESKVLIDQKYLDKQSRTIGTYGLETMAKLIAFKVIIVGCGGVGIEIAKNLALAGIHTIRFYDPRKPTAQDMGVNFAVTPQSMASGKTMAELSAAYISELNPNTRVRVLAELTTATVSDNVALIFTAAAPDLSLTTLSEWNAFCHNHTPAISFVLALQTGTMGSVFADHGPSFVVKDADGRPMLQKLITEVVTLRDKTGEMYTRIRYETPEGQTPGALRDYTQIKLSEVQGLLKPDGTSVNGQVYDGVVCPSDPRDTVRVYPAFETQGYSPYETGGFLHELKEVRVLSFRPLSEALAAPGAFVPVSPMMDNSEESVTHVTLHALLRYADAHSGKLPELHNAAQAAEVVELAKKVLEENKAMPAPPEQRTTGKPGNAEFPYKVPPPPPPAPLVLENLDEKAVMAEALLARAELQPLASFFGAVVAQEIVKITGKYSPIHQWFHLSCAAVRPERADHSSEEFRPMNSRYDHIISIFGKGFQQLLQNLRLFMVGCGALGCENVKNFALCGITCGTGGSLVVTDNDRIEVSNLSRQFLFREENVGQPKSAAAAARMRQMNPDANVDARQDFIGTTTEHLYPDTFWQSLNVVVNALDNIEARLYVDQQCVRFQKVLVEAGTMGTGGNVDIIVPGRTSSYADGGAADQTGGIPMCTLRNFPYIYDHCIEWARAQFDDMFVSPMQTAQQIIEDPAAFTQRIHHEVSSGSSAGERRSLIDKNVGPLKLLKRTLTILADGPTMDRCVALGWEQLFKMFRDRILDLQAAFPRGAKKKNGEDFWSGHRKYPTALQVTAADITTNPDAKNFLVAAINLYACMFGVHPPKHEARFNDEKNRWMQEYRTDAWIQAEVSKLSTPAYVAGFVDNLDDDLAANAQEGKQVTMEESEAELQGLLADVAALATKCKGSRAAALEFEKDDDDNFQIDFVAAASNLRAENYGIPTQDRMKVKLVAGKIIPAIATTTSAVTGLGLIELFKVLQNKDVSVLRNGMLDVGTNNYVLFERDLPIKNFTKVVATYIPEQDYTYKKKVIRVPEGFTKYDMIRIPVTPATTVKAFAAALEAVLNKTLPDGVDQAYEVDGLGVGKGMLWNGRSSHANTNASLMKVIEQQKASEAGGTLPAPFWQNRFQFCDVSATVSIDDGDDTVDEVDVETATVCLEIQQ

[3] = biological target: AMP-activated protein kinase, AMPK (Homo sapiens) (UniProt P54646+O43741+P54619+Q9UGJ0+Q9Y478+Q13131+Q9UGI9); experiment: AMP-dependent Kinase enzyme assay. An in vitro enzyme assay that detects ADP turnover that is directly proportional to AMPK activity. This uses naive AMPK that is activated during the assay with MK-8722; type: functional; settings: 30 µM
[4] = biological target: Sialic acid-binding Ig-like lectin 9 (Homo sapiens) (UniProt Q9Y336); experiment: Hs-Siglec9 ALPHAscreen SOP 20170721; settings: 10 µM
Trypanosoma cruzi = experiment: Trypanosoma cruzi phosphomannomutase and mannose-1-phosphate guanylyltransferase assay; type: functional; settings: 10 µM
[5] = biological target: T2, Arginase-2, mitochondrial (Homo sapiens) (UniProt P78540); experiment: in vitro enzyme assay to detect the production of urea directly proportional to the activity of Arginase II; type: functional; settings: 33.3 µM; further: in the data most compounds retested in dose-response had high values
T2 sequence (whole entry): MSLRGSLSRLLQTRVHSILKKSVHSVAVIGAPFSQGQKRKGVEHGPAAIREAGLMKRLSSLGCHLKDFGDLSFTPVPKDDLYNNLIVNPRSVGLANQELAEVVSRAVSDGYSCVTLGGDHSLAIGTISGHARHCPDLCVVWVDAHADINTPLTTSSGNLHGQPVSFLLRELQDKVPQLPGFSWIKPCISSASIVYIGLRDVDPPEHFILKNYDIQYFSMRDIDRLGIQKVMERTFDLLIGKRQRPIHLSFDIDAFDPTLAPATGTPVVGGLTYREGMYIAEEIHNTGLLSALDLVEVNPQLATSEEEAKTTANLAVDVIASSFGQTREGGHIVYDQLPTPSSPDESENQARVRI

[6] = biological target: T3, Proteasome subunit beta (Trypanosoma cruzi) (UniProt O96673); experiment: Trypanosoma cruzi proteasome chymotrypsin-like activity (TcProtChymo) assay.; further: in the data most compounds retested in dose-response had high values; type: functional; settings: 9.37 µM
T3 sequence (whole entry): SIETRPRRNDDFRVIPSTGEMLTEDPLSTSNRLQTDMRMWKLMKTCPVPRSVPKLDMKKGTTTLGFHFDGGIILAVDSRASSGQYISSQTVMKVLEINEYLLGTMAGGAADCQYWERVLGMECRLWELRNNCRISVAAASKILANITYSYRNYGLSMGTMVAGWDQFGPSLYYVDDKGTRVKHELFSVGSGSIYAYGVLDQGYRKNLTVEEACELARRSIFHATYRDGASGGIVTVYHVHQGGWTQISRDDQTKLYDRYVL

Homo sapiens = species on record: Homo sapiens; experiment: To identify inhibition of the IFN signalling (Jak-Stat) pathway via expression of an eGFP reporter gene under the control of an IFN-stimulated response element (ISRE) containing MxA promoter.; type: functional; settings: 30 µM
[7] = biological target: T4, Tyrosyl-tRNA synthetase, putative (Trypanosoma cruzi (strain CL Brener)) (UniProt Q4DSP6); experiment: Trypanosoma cruzi tyrosyl tRNA synthetase (TcYRS) _High Tyrosine SOP; type: functional; settings: 30 µM; further: in the data most compounds retested in dose-response had high values
T4 sequence (whole entry): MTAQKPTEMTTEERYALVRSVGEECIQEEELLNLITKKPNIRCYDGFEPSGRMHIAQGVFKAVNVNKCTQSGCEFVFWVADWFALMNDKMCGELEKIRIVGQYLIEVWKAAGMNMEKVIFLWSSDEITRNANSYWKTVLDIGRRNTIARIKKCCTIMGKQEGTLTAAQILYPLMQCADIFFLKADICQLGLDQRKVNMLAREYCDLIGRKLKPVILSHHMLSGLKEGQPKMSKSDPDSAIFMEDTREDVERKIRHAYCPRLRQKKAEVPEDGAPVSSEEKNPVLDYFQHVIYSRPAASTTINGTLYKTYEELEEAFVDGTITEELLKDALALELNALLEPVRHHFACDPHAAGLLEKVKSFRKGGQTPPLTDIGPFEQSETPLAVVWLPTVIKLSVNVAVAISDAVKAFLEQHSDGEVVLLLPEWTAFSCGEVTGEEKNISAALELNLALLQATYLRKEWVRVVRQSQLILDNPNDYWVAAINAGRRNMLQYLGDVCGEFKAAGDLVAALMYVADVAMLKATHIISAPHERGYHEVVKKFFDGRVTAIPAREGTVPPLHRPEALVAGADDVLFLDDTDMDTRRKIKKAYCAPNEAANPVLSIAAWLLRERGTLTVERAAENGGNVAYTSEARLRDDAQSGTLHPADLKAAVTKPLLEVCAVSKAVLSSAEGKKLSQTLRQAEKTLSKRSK

[8] = biological target: T4, Tyrosyl-tRNA synthetase, putative (Trypanosoma cruzi (strain CL Brener)); experiment: Trypanosoma cruzi tyrosyl tRNA synthetase (TcYRS) SOP; type: functional; settings: 30 µM
[9] = biological target: Chromo domain-containing protein 1 (Saccharomyces cerevisiae (strain ATCC 204508 / S288c) (Baker's yeast)) (UniProt P32657); experiment: ScCHD-1 Enzyme Inhibition Assay; type: functional; settings: 30 µM; further: in the data most compounds retested in dose-response had high values
Chain of Chromo domain-containing protein 1 (Saccharomyces cerevisiae (strain ATCC 204508 / S288c) (Baker's yeast)) (P32657 whole entry, the tested form may be a part): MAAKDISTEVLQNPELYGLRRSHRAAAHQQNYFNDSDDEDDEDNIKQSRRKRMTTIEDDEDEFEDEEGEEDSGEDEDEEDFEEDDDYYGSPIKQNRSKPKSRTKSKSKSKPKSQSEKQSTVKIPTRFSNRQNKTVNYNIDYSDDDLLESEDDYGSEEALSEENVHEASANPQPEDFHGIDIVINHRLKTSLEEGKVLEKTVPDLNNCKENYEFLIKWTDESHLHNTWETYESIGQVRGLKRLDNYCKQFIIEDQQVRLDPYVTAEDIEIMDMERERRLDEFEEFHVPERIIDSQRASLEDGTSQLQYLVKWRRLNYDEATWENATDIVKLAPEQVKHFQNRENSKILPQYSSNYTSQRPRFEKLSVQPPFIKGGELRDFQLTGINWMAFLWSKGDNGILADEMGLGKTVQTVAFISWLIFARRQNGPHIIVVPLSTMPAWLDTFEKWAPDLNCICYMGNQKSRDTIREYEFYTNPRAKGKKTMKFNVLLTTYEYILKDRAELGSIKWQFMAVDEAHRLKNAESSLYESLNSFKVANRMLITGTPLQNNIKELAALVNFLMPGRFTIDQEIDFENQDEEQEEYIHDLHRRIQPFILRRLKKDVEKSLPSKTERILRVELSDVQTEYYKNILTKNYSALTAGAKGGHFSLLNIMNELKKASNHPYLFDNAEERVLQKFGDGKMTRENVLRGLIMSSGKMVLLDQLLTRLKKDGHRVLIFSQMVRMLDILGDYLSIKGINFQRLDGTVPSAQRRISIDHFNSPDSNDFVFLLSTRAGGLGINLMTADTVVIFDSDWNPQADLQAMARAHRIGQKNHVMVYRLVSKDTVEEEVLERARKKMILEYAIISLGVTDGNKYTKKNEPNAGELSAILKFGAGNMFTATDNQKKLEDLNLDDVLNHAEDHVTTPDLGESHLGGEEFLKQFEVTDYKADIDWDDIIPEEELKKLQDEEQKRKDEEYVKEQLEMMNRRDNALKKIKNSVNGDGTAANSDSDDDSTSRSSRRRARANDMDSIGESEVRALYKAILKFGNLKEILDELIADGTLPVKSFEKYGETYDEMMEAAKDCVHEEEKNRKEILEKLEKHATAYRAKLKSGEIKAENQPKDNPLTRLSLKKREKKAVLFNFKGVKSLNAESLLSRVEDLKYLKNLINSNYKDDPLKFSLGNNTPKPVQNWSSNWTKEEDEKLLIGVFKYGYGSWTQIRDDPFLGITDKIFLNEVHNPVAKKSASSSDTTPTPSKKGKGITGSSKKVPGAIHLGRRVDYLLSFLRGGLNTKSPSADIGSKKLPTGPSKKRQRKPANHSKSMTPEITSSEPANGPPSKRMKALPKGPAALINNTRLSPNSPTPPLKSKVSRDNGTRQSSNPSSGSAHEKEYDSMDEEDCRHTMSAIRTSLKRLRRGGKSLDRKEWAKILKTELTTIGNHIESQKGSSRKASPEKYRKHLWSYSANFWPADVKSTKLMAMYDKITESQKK

Chain of Sialic acid-binding Ig-like lectin 9 (Homo sapiens) (Q9Y336 whole entry): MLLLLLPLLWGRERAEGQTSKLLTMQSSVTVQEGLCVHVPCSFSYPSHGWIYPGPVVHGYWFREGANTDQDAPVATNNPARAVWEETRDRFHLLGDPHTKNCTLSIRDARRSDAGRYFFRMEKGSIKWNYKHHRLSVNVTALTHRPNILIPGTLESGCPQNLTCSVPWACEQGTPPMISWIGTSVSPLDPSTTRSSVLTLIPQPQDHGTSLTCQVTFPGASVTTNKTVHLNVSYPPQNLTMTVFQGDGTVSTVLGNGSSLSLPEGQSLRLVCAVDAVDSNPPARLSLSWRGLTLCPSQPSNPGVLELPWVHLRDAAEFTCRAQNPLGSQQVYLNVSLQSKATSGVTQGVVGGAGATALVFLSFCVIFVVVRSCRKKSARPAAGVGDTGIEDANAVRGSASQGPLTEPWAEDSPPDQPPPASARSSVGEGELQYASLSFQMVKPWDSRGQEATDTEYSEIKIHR
Chain of Protein translocase subunit SecA (Escherichia coli (strain K12)) (P10408 whole entry): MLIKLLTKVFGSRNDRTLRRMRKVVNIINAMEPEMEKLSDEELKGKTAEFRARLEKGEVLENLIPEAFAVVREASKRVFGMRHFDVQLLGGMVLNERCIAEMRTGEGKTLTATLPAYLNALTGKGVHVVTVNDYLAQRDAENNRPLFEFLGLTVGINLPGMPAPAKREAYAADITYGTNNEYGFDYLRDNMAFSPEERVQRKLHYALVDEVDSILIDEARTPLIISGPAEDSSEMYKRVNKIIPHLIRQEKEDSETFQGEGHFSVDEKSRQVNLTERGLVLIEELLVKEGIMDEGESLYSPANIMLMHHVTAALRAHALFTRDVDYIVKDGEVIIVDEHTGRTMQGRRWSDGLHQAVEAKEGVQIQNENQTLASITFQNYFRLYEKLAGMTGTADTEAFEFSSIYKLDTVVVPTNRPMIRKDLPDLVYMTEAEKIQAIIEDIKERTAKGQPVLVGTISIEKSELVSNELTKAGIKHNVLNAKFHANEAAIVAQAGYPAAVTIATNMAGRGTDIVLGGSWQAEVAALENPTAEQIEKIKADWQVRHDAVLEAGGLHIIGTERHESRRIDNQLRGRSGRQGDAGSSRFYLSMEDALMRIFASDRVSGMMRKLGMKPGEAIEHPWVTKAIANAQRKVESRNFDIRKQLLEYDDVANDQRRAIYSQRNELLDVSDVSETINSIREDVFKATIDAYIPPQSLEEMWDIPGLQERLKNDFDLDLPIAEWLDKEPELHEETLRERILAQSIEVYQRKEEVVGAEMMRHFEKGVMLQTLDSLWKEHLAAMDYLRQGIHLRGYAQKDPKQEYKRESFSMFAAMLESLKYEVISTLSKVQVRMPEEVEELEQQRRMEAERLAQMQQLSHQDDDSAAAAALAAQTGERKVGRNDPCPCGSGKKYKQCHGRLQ

| Compound | Percent Effect [1] [%] | Percent Effect [2] [%] | Percent Effect [3] [%] | Percent Effect [4] [%] | Percent Effect (Trypanosoma cruzi) [%] | Percent Effect [5] [%] | Percent Effect [6] [%] | Percent Effect (Homo sapiens) [%] | Percent Effect [7] [%] | Percent Effect [8] [%] | Percent Effect [9] [%] |
| --- | --- | --- | --- | --- | --- | --- | --- | --- | --- | --- | --- |
| COc1cccc(CC2CN(C3CCN(C(C)=O)CC3)CCO2)c1 (stereo not given) | -1.38 | -7.79 | 2.17 | 2.19 | -1.87 | -2.76 | -0.499 | -4.71 | 2.15 | 3.7 | 1.6 |
| COC(=O)N1CCCN(C(=O)NCc2ccc(Cl)s2)CC1 | -1.83 | 16.5 | 4.69 | -2.7 | 0.308 | -4.09 | 12.9 | 19.3 | 7.29 | 15.2 | -27.7 |
| Cc1nn(C)c(N2CCOCC2)c1CNC1CCc2ccccc2C1 (stereo not given) | -2.57 | 15.2 | -15 | 9.25 | 3.12 | -2.28 | -2.87 | 8.26 | 9.36 | 16.5 | -4.44 |
| Cc1cc(C2CCCN2C(=O)NCc2cccc(F)c2)on1 (stereo not given) | -3.25 | 8 | -2.75 | 0.538 | -1.07 | 1.56 | 16.2 | 10.1 | 8.2 | 13.6 | -5.2 |
| CC(=O)N1[C@H](Cn2cncn2)C[C@@H]2CN(c3ccc(C)nn3)CC[C@@H]21 | -0.849 | 2.6 | 1.33 | 0.483 | 3.83 | 0 | 9.98 | -9.62 | -1.07 | 1.24 | -3.45 |
| CN(C(=O)c1cccc2[nH]ncc12)C1CCN(c2ccccn2)CC1 | -8.48 | 7.79 | -0.81 | -5.52 | -4.6 | -3.16 | -4.12 | 30.5 | 0.952 | 2.35 | -18.1 |
| CCCOc1cc(CNC(=O)Nc2cccnc2N2CCCC2)ccn1 | -1.55 | -2.7 | -14.8 | 5.9 | -1.04 | 4.81 | 5.77 | 6.16 | -0.493 | 3.7 | -5.59 |
| CCC1CN(c2nnc(C)c(C)c2C#N)CCO1 (stereo not given) | -3.31 | 2.63 | -17.9 | -4.88 | 6.96 | 1.15 | 20.7 | 9.86 | 0.49 | 21.9 | -13.8 |
| NC(=O)C1CCN(Cn2nc(-c3ccc(F)cc3)oc2=O)CC1 | -3.92 | 2.6 | 9.43 | 0.452 | -22.7 | 4.14 | 22 | 24.3 | -1.07 | 1.24 | -2.23 |
| Cc1cccc(CNC2CCCc3c2cnn3C)c1 (stereo not given) | 2.29 | -5.41 | -6.19 | 5.27 | 5.38 | 0 | 3.6 | -2.08 | 0.493 | 6.17 | -2 |
| CC(=O)N(Cc1ncc(C(C)C)o1)C1CCN(Cc2ncc[nH]2)C1 (stereo not given) | -1 | 10.8 | -3.5 | -1.85 | 3.99 | -3.14 | 5.21 | 6.45 | 13.9 | 25.6 | -5.05 |
| Cc1ccccc1CS(=O)(=O)NCCCN1CCCCC1 | -6.3 | 5.33 | 6.44 | 24.2 | 0.292 | 2.6 | 6.63 | 7.26 | 1.64 | 3.7 | -2.2 |
| CCn1nnc2cc(C(=O)N3CCCC3Cn3cc(C)cn3)ccc21 (stereo not given) | -1.32 | -5.06 | -2.65 | 3.15 | 3.31 | 2.28 | 0.737 | 9.94 | 0.493 | 1.27 | 0.343 |
| CC(C)CCN1CC2(CCCN(C(=O)c3cscn3)C2)CCC1=O (stereo not given) | -3.18 | 7.79 | 1.5 | 11.5 | 4.82 | -66.2 | 8.98 | -4.77 | 5.38 | 13.6 | -0.298 |
| N#CCCN(C(=O)CN1CCCC1Cc1ccccc1)c1ccccc1 (stereo not given) | -5.2 | 2.7 | -1.32 | 26.1 | 4.1 | 10.8 | 5.33 | 0.149 | 11.9 | 13.4 | -6.86 |
| Cc1nn(C)c(C)c1NC(=O)CN1CCCC1c1noc(C2CC2)n1 (stereo not given) | 2.36 | 13.7 | -14.8 | 1.88 | -0.196 | 3.64 | 20.6 | -0.924 | 6.45 | 12.5 | -7.02 |
| Cc1nn(C)c(C)c1C1CCCN1Cc1nc(-c2ccco2)oc1C (stereo not given) | -4.35 | 18.9 | -4.34 | -6.83 | -1.76 | 3.14 | 11.3 | 18.9 | 8.91 | 13.4 | -8.93 |
| Cc1ccccc1CC1(CO)CCCN(c2ncccc2C#N)C1 (stereo not given) | -2.63 | 0 | 3.1 | 0.621 | -5.21 | 1.43 | 17.1 | 27.8 | 3.7 | 7.32 | -1.78 |
| O=C(CCNc1ncccn1)NCCc1ccn(-c2ccccc2)n1 | -3.96 | 21.5 | -1.83 | -7.45 | 4.82 | 0.215 | 15.4 | -2.32 | 6.25 | 20.2 | -24.6 |
| CC(NC(=O)NCc1ccoc1)c1ccc2c(c1)CCC(=O)N2 (stereo not given) | -9.31 | -7.79 | -9.15 | 13 | 12.2 | 2.49 | 28.6 | 16.5 | 8.74 | 24.4 | -9.68 |
